In PubChem BioAssay (NCI):
This is part of a sample that, as a whole, favours compounds with a hit. Of some 79,000 tested, about 15% had one in any assay. Values without a mark were called inactive. Activity calls are given as the source filed them. Rule as the data show it: active = growth inhibition above about 70%; inactive = the rest.

Tests used:
[1] = NCI Yeast Anticancer Drug Screen. Data for the rad50 strain (AID 155);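 also: 0% = growth of vehicle-only cultures of the same strain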; conditions: S. cerevisiae rad50 strain growth inhibition; at 50.0 µM; stronger effect = higher value
In short: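 Yeast carrying a defined DNA repair defect were exposed to test compounds, and growth was compared with vehicle-treated controls to give percent inhibition.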

[2] = NCI Yeast Anticancer Drug Screen. Data for the mec2-1 strain (AID 157); conditions: S. cerevisiae mec2-1 strain, at 50.0 µM, stronger effect = higher value
In short: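 Vehicle-treated cultures served as reference for growth inhibition of compound-exposed mec2-1 yeast.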

[3] = NCI Yeast Anticancer Drug Screen. Data for the sgs1 mgt1 strain (AID 161);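 also: 0% = growth of cultures given vehicle only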; conditions: S. cerevisiae sgs1 mgt1 strain, at 50.0 µM, stronger effect = higher value
In short: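 Mutant yeast exposed to compound; growth scored against vehicle-only wells.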

[4] = NCI Yeast Anticancer Drug Screen. Data for the cln2 rad14 strain (AID 165);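 also: 0% = growth equal to vehicle treated cultures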; conditions: S. cerevisiae cln2 rad14 strain, at 50.0 µM, stronger effect = higher value
In short: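 Each compound was tested on cln2 rad14 yeast. Inhibition of growth was calculated against vehicle-exposed controls.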

[5] = NCI Yeast Anticancer Drug Screen. Data for the bub3 strain (AID 167); conditions: S. cerevisiae bub3 mutant strain, at 50.0 µM, stronger effect = higher value
In short: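 Compounds were applied to a genetically altered yeast strain carrying a cell-cycle control defect. Growth inhibition was scored against vehicle-treated controls.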

[6] = NCI Yeast Anticancer Drug Screen. Data for the mlh1 rad18 strain (AID 175); conditions: S. cerevisiae mlh1 rad18 strain growth inhibition; at 50.0 µM; stronger effect = higher value
In short: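 Vehicle-treated cultures served as the reference for growth inhibition in a yeast strain carrying DNA damage repair alterations exposed to each compound.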

Row | SMILES | growth inhibition [1] | growth inhibition [2] | growth inhibition [3] | growth inhibition [4] [%] | growth inhibition [5] | growth inhibition [6]
1 | COc1ccc(/C=C2\N=C(c3cc(OC)c(OC)c(OC)c3)OC2=O)cc1OC | 7.1% | 10.9% | 8.5% | 29.9 | -1.85% | 25.1%
2 | O=C(Oc1c(Cl)cc(Cl)cc1C=Nc1ccc(Cl)cc1)c1ccccc1 | 67.1% | 71.4% (active) | 88.7% (active) | 42.4 | 58.2% | 83.9% (active)
3 | O=C(Nc1ccccc1)O/N=C(/c1ccccc1)c1cccnc1 | 15.2% | -5.1% | 13.2% | -3.3 | 15.2% | 6.3%
4 | CCOC(OCC)C(Cl)(Cl)CCl | 6.25% | 4.45% | -3.8% | -25.4 | -0.6% | -6.35%
5 | COc1ccc(N2N=NN(C(C)C)/C2=C(/Cl)c2nnnn2-c2ccc(OC)cc2)cc1 | 25.8% | 42.9% | 33.8% | 19.1 | 24.9% | 39.3%
6 | COC(=O)C1=C(CO)C2C=CC1C2 (configuration not stated) | 3.25% | 26.1% | -1.1% | 6.55 | 6.15% | 6.7%
7 | O=C(CCC1CCCCC1)OCC1CCCO1 (configuration not stated) | 42.1% | 20.9% | 41.1% | 3.75 | 24.6% | 48.1%
8 | O=C1CSC(c2cccc(C(F)(F)F)c2)N1c1nncs1 (configuration not stated) | 10.5% | 2.15% | 19.6% | 7.95 | 16.6% | 15.1%
9 | COC(=O)C1=NC(=S)N=C(C(=O)OC)C1(C)C(=O)c1ccc(Cl)cc1 | -2.55% | 2.65% | -14.9% | 17.2 | 2.75% | 4.35%
10 | c1ccc2c(c1)oc1ccc3nsnc3c12 | 7.25% | -7.45% | 13.8% | -1.45 | 20.1% | -10.3%
11 | N#Cc1c(N2CCCC2)ncn(Cc2ccccc2)c1=O | 0.7% | 12.8% | 0.2% | -30.8 | 7.15% | 4.7%
12 | C/C(CC1CC=CCC1)=N\NC(N)=O (configuration not stated) | -16.1% | -4.7% | -2.6% | -20.5 | -3.8% | 30.8%
13 | Nc1ccccc1C(=O)Nc1ccc(Cl)cc1C(=O)O | -7% | -3% | -14.2% | -14.8 | 2.65% | -5.1%
14 | CCC(=O)Oc1ccccc1OC(=O)CC | 35.9% | 18.3% | 21% | 11.6 | 1.9% | 45.2%
15 | c1ccc(N2CCN(CCCN3CCc4c([nH]c5ccccc45)C3c3cccnc3)CC2)cc1 (configuration not stated) | -5.55% | -18.1% | -18.8% | 14.1 | -7.9% | -1.8%
16 | OC(c1nc2ccccc2s1)(C(F)(F)F)C(F)(F)F | -14.2% | -20.1% | -9.5% | 18.4 | -13% | 38.4%
17 | O=C(O)c1ccc(C2C(=O)N[C@@H]3CCC[C@H]23)cc1 (some centres not stated) | -33% | -5.75% | -22.1% | 6.05 | -12.9% | -32.1%
18 | Clc1cccc2nc(-c3ccccn3)n(CCc3ccncc3)c12 | 90% (active) | 51.1% | 84.7% (active) | 60.6 | 74.7% (active) | 86.2% (active)
19 | CC(=O)OCC1OC(N2C(c3ccccc3)=CC(c3ccco3)C(C#N)=C2S)C(OC(C)=O)C(OC(C)=O)C1OC(C)=O (configuration not stated) | 0.95% | -11.2% | 13.8% | 12.7 | 2.05% | 27.2%
20 | Cc1cccc(NC(=O)/C=C/C(=O)O)c1 | -31.9% | -41% | -17.9% | -20.9 | -29.6% | -45.1%
21 | CCSCCC(Nc1ncnc2nc[nH]c12)C(=O)O (configuration not stated) | -17.8% | 8.75% | -5.65% | -17 | -4.8% | -19.4%

Row | SMILES | growth inhibition [1] | growth inhibition [2] | growth inhibition [3] | growth inhibition [4] [%] | growth inhibition [5] | growth inhibition [6]
22 | O=C(O)C1Cc2c([nH]c3ccccc23)C(c2ccccc2)N1 (configuration not stated) | 1.3% | 11.1% | 10.8% | -56.6 | -16.8% | 14.4%
23 | CC(C)C12Cc3c(ccc4ccccc34)OC1(C)Oc1ccc3ccccc3c1C2 (configuration not stated) | 18.6% | -17.4% | -13.5% | 20.1 | -6.8% | 7.05%
24 | Cc1ccc(N2P(N(C)C)N(c3ccc(C)cc3)P2(=O)N(C)C)cc1 (configuration not stated) | 12.4% | 22.4% | 9.45% | -5.6 | 3.6% | 6.4%
25 | CCCCCCCOc1ccc(/C=C\c2cc[n+](CCCCCCCC[n+]3ccc(/C=C\c4ccc(OCCCCCCC)cc4)cc3)cc2)cc1 | -22.4% | -7.95% | -14.2% | 22.7 | 8.1% | 10.2%
26 | COc1cc2c(cc1OC)C(=O)/C(=C/c1ccccc1)CC2 | 6.95% | -6.45% | 12.2% | 11.8 | 37% | 28.6%
27 | Cc1ccc[n+](CCCCCCCC[n+]2cccc(C)c2)c1 | 54.7% | 2.7% | 44.4% | -2.25 | 3.4% | 33.2%
28 | COc1ccc(N=Nc2sc(N)nc2-c2cccc([N+](=O)[O-])c2)cc1 | 5% | 4.85% | 10.1% | -13.8 | 8.6% | 11.7%
29 | CCCCCCCC(=O)Oc1c(Cl)c(Cl)c(C#N)c(Cl)c1C#N | 20.9% | -3.55% | 11.5% | 13.7 | 5.8% | 25.4%
30 | CC(C)(C)c1cc(CCCCCCCC2(CCCCCCCc3cc(C(C)(C)C)cc(C(C)(C)C)c3)OC(COCCOCCCCCC#N)C(COCCOCCCCCC#N)O2)cc(C(C)(C)C)c1 (configuration not stated) | 24.6% | -6.5% | -1.5% | -18 | 0% | 9.6%
31 | CC(=O)NC(CCc1ccccc1)C(=O)O (configuration not stated) | 16.1% | 32.4% | 0.9% | 24.9 | 40.8% | 13.8%
32 | O=C(NC(=O)c1ccccc1Cl)Nc1ccc(C(O)(C(F)(F)F)C(F)(F)F)cc1 | 53.8% | 53.5% | 58.4% | 68.7 | 34.3% | 61.5%
33 | CCCC1(O)c2ccccc2-c2ccccc21 | 12.1% | 17.9% | -5.6% | 14.9 | 26.4% | 17%
34 | C/C(=C\CNc1ncnc2c1ncn2CCC(=O)OC(C)(C)C)CO | -12.3% | -8.7% | -49.1% | 13.1 | 5.6% | -17.6%
35 | CNC(=O)N(Cl)c1ccc(Cl)cc1 | 5.45% | 12.9% | 1.9% | -26.6 | 7.45% | -0.25%
36 | CC(=O)N=C1CSc2ccccc2N1C | -1.15% | -7.2% | -7.9% | -40.4 | -15.5% | -8.9%
37 | O=C(CCCCCCCCC(=O)NO)NO | -10.8% | 0.45% | -2.9% | 4 | -2.95% | -2.5%
38 | Cc1ccc(S(=O)(=O)NN=C2C(C)CC(C(C)(C)C)CC2C)cc1 (configuration not stated) | -24.8% | 26% | -41.9% | 8.9 | 44.6% | -6%
39 | O=C(Cl)c1ccc2ccccc2c1 | 45.8% | 8.3% | 3% | -43 | -20.4% | 29.4%
40 | CCOC(=O)/C(=N\O)C(C)(C)c1ccnc2ccccc12 | -4% | 0.6% | -10.9% | 4.05 | -5% | 4.7%
41 | Nc1ncnc2c1ncn2CCCCC(=O)O | -17.1% | -12.2% | -23.6% | -2.1 | -53% | -15.3%
42 | O=C(CCCn1cnc([N+](=O)[O-])n1)NCCCn1ccnc1[N+](=O)[O-] | -26.2% | -19.7% | -26.1% | -3.45 | -34.8% | -7.8%
